# Data taken from PubChem BioAssay AID651784 (National Center for Advancing Translational Sciences (NCATS), 2012).
# Results filed as inconclusive are left out. Calls of active or inactive are those of the source. The call rests on the fitted dose curve; in most records, active means well fitted inhibition curve with a large enough effect; inconclusive means small, poorly fitted or top-dose-only effect; inactive means no such curve, though single readings can be large or run the other way.
# Assay: Acumen qHTS Assay for Inhibitors of the mTORC1 Signaling Pathway in MEF (Tsc2-/-, p53-/-) Cells: Hit Validation;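 further: phospho-rpS6 Ser235/236 immunofluorescence normalized to propidium iodide cell count; nearly all actives have a fitted effect of over 65% in size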;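 on activity change, negative = inhibition: cells exposed to compound for 24 hours; plate controls were DMSO for no effect and 7.5 nM rapamycin control for full effect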
# Conditions: Acumen imaging; activity change, negative = inhibition: at 37.3 µM (top of the series)
# Potency means the concentration at half of the fitted maximal effect.
Compound,"activity change, negative = inhibition [%]",Potency
CCN1CCOC(=O)C1CC(=O)Nc1cccc(OC)c1 (configuration not stated),-21.3,–
CCS(=O)(=O)c1ncc(Cl)c(C(=O)NCc2ccc(OC)cc2)n1,–,6.56 µM (active)
CCc1ccc(NC(=O)Cn2c(=O)n(-c3ccc(OC)cc3)c(=O)c3ccc(C(=O)NCc4ccc(C)cc4)cc32)cc1,–,4.65 µM (active)
CCCC1=Nc2cc(C(=O)NC3CCCC3)ccc2Sc2ccc(C)cc21,–,1.17 µM (active)
COc1ccc(N2CCN(C(=O)C3CCN(Cc4nc(-c5ccc(Cl)cc5)oc4C)CC3)CC2)cc1,-10.9,–
CCc1ccc(S(=O)(=O)c2nnn(-c3ccc(F)cc3)c2N)cc1,-3.55,–
COc1ccc(C2=NS(=O)(=O)N(C)C(C(=O)Nc3ccc(OC(F)(F)F)cc3)=C2)cc1,2.76,–
COC(=O)c1c(C)oc2ccc(N(C(=O)c3ccncc3)S(=O)(=O)c3ccc(OC)cc3)cc12,–,1.85 µM (active)
CCS(=O)(=O)c1ncc(Cl)c(C(=O)NCc2ccccc2)n1,–,6.56 µM (active)
CCOc1ccc(NC(=O)CSc2oc(-c3ccc(F)cc3)nc2S(=O)(=O)c2ccc(C)cc2)cc1,–,4.65 µM (active)
Cc1cccc(C)c1Nc1sc(C(=O)c2ccccc2)c(N)c1S(=O)(=O)c1ccccc1,–,2.61 µM (active)
Cc1ccc(-c2nnn(CC(=O)N(CC(=O)NCCC(C)C)c3ccc(F)cc3)n2)cc1,20.3,–
Cc1cc(NC(=O)c2ccco2)cc(-c2nc3cc(Cl)ccc3o2)c1O,-46.5,–
COc1cccc(-n2c(-c3ccc(C)cc3)cc3c2CC(C)(C)CC3=O)c1,-34.9,–
COC(=O)c1ccccc1NC(=O)Cn1c(=O)n(-c2ccc(C)cc2)c(=O)c2ccccc21,–,5.85 µM (active)
COC(=O)c1ccc(Nc2nnc(-c3ccc(C)c(S(=O)(=O)N4CCN(C)CC4)c3)c3ccccc23)cc1,-21.5,–
CS(=O)c1ccc(-c2nc(-c3ccc(F)cc3)c(-c3ccncc3)[nH]2)cc1 (configuration not stated),-5.71,–
CCCCS(=O)(=O)c1oc(-c2ccc(F)cc2)nc1S(=O)(=O)c1ccccc1,-151,–
CN1CCN(C(CNC(=O)C(=O)Nc2cccc(Cl)c2)c2ccc3c(c2)OCO3)CC1 (configuration not stated),-4.53,–

Compound,"activity change, negative = inhibition [%]",Potency
CCN1C(=O)c2ccccc2Sc2ccc(NC(=O)Cc3ccc(OC)cc3)cc21,–,4.14 µM (active)
CCN(c1ccccc1)S(=O)(=O)c1ccc(NC(=O)c2nc(S(C)(=O)=O)ncc2Cl)cc1,–,4.14 µM (active)
O=S(=O)(c1cccc2cnccc12)N1CCCNCC1,-7.7,–
Cc1ccc(CS(=O)(=O)c2ncc(Cl)c(C(=O)Nc3nnc(C(C)C)s3)n2)cc1,–,5.85 µM (active)
Cc1nn(CCCC(=O)NCc2ccccc2)c(=O)c2c1sc1ccccc12,13.7,–
O=C(Cn1c(=O)n(Cc2ccc3c(c2)OCO3)c(=O)c2ccc(C(=O)NC3CCCCC3)cc21)Nc1ccccc1F,-94.5,–
Cc1cccc(NC(=O)Cn2cc(C(=O)C3CCCCC3)c3ccccc32)c1C,–,1.04 µM (active)
CCCCN(C)C(=O)CSc1c2c(nc3ccc(Cl)cc13)CCCC2,-13.3,–
Cc1c(C(=O)OCCOc2ccccc2)[nH]c2c1C(=O)CC(c1ccccc1)C2 (configuration not stated),–,0.117 µM (active)
CCOC(=O)c1ccc(-c2ccc(/C=C(\C#N)c3nc4ccc(C)cc4[nH]3)o2)cc1,–,4.14 µM (active)
COc1ccccc1NC(=O)CSc1ccc(-c2ccccn2)nn1,–,11.7 µM (active)
COc1ccc(NC(=O)c2c(C)oc3ccc(O)c(CN4CCCC(C)C4)c23)cc1Cl (configuration not stated),–,9.27 µM (active)
Cc1ccc(OCC(O)Cn2c(=N)n(CCN3CCCCC3)c3ccccc32)cc1 (configuration not stated),–,10.4 µM (active)
COc1ccc(CNC(=O)C2CCN(c3nc4ccc(C)cc4[nH]3)CC2)cc1,22.4,–
CC(C)CS(=O)(=O)c1oc(-c2ccc(F)cc2)nc1S(=O)(=O)c1ccccc1,-152,–
CCN(C(=O)C(NS(=O)(=O)c1ccc(Br)s1)c1ccccc1)c1ccc(C)c(C)c1 (configuration not stated),-46.3,–
Cc1ccc(C)c(N2CCN(CCCNC(=O)c3nnc(Cc4ccc(F)cc4Cl)o3)CC2)c1,–,10.4 µM (active)
CCOC(=O)C1CCN(C(=O)CSc2c3c(nc4ccc(Cl)cc24)CCCC3)CC1,-5.08,–
